Measured values reported in the supplement of paper PMC10981050.
Several values for one entry are separate records, joined by “and”; a condition that tells them apart may be missing. Identical values can stand only once. Counter-ions that a name gives are not always drawn.

Columns and labels:
Test in all cases: cell viability relative to vehicle control; higher = less cytotoxic
Conditions in all cases: 10 µM
K562 = tested on: K562
In short: (§1)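 CRISPR-edited mutant clones and isogenic wild-type clones from four leukaemia lines were screened against Selleck bioactive, kinase and epigenetic probe libraries, with identity-inconsistent compounds excluded. Each compound was acoustically dispensed at a single 10 µM dose into 384-well plates holding 2000 cells in 50 µL medium per well. After 48 h the supernatant was removed and CellTiter-Glo luminescence was read. Viability was expressed as percent of the on-plate vehicle control and analysed in Genedata Screener.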

MARIMO = tested on: MARIMO
In short: as §1

MOLM14 = tested on: MOLM14
In short: as §1

OCI-AML2 = tested on: OCI-AML2
In short: as §1

SMILES	cell viability (K562; SRSF2 genotype: SRSF2 P95H/wt)	cell viability (K562; SRSF2 genotype: SRSF2 wt/wt) [%]	cell viability (MARIMO; SRSF2 genotype: SRSF2 P95H/wt) [%]	cell viability (MARIMO; SRSF2 genotype: SRSF2 wt/wt) [%]	cell viability (MOLM14; SRSF2 genotype: SRSF2 P95H/wt) [%]	cell viability (MOLM14; SRSF2 genotype: SRSF2 wt/wt) [%]	cell viability (OCI-AML2; SRSF2 genotype: P95H/wt) [%]	cell viability (OCI-AML2; SRSF2 genotype: wt/wt) [%]
C[C@@H]1CC[C@@]2(NC1)O[C@H]1C[C@H]3[C@@H]4CC=C5C[C@@H](O[C@@H]6O[C@H](CO)[C@@H](O[C@@H]7O[C@@H](C)[C@H](O)[C@@H](O)[C@H]7O)[C@H](O)[C@H]6O[C@@H]6O[C@@H](C)[C@H](O)[C@@H](O)[C@H]6O)CC[C@]5(C)[C@H]4CC[C@]3(C)[C@H]1[C@@H]2C [Solamargine]	85.3% and 85.5%	81.8	51.5	89.6	81.6	81.6	91	87.2
O=c1sn(-c2cccc3ccccc23)c(=O)n1Cc1ccccc1 [Tideglusib]	77.4% and 78.3%	82.9	70.7	79.9	55.5	68.8	54.7	53.3
CC(C)OC(=O)C(C)(C)Oc1ccc(C(=O)c2ccc(Cl)cc2)cc1 [Fenofibrate (Tricor, Trilipix)]	80.4% and 86.4%	85.1	79.2	81.2	93.7	98.5	67.1	82.8
Cn1cnc(=N)c2[nH]cnc21 [3-Methyladenine (3-MA)]	94.6% and 88.8%	106	82.6	92.4	88	92	93.4	97.6
CC1(C)CC[C@]2(C(=O)O)CC[C@]3(CO)C(=CC[C@@H]4[C@@]5(C)C[C@H](O)[C@H](O[C@@H]6O[C@H](CO)[C@@H](O)[C@H](O)[C@H]6O)[C@@](C)(C(=O)O)[C@@H]5CC[C@]43C)[C@@H]2C1 [Tenuifolin]	102% and 96.9%	105	104	112	99.4	108	102	103
Nc1ncnc2n[nH]c(Nc3ccc(F)cc3)c12	86.7% and 96.4%	82.6	70	67.5	69.2	71.8	65.5	63.8
CCC(=O)O[C@]1(C(=O)CCl)[C@@H](C)C[C@H]2[C@@H]3CCC4=CC(=O)C=C[C@]4(C)[C@@]3(F)[C@@H](O)C[C@@]21C [Clobetasol propionate]	88.3% and 95.4%	88.2	85.1	96.7	81.2	80.8	90.5	101
Nc1ncnc2c1ncn2C1OC(COP(=O)(O)OP(=O)(O)O)C(O)C1O (stereo unspecified)	111% and 110%	107	91.2	90.7	101	95	96.3	99.9
O=C(C1CCCCC1)N1CC(=O)N2CCc3ccccc3C2C1 (stereo unspecified) [Praziquantel (Biltricide)]	105% and 101%	102	109	107	111	109	115	103
Cc1nn(C)c2nc(NNC(=O)Nc3cc(Cl)nc(Cl)c3)cc(C(C)C)c12	70.7% and 79.6%	70	82.1	61.8	83	83.8	50.5	55.4
CCOC(=O)[C@@H](N)Cc1ccc(-c2cc(O[C@H](c3ccc(Cl)cc3-n3ccc(C)n3)C(F)(F)F)nc(N)n2)cc1 [LX1606 hippurate]	64.2% and 52.4%	57.2	68.9	72.7	14.2	44.5	4.73	12.2
CC(=O)Nc1ccccc1 [Acetanilide (Antifebrin)]	104%	101	106	106	96.4	101	105	102
Clc1ccc(C(c2ccccc2Cl)C(Cl)Cl)cc1 (stereo unspecified) [Mitotane]	91.2% and 89.1%	87.6	83	106	90.8	84.8	93.7	107
Nc1cc(C(F)(F)F)c(-c2cc(N3CCOCC3)nc(N3CCOCC3)n2)cn1	30.2% and 37.9%	31.9	23.2	20.3	11.9	11	11.6	15.7
C[C@]12CCC3=C4CCC(=O)C=C4CC[C@H]3[C@@H]1CC[C@@]2(O)CC#N [Dienogest]	104% and 96.7%	102	93	107	100	103	104	106
Cc1nc2c(O)cccc2c(=O)[nH]1	94.6% and 99.4%	114	99.4	93.8	95.6	101	94.2	108
CC(=O)NC(Cc1ccc(O)cc1)C(=O)NC(CCCN=C(N)N)C(=O)NC(Cc1ccccc1)C(N)=O (stereo unspecified)	87.2% and 83.5%	85.6	84.2	88.4	87.3	85.4	87.9	87.5
Cc1ccc(NS(=O)(=O)c2ccc3c(c2)C2C=CCC2C(c2ccc(C(=O)O)cc2)N3)cc1C (stereo unspecified)	108% and 98.9%	110	102	101	106	104	103	117
C[C@@H](OC[C@@]1(c2ccccc2)CC[C@]2(CCC(=O)N2)CN1)c1cc(C(F)(F)F)cc(C(F)(F)F)c1 [Rolapitant]	54% and 72.1%	68.8	52.3	48.8	54.5	44.5	45.2	39.1

SMILES	cell viability (K562; SRSF2 genotype: SRSF2 P95H/wt)	cell viability (K562; SRSF2 genotype: SRSF2 wt/wt) [%]	cell viability (MARIMO; SRSF2 genotype: SRSF2 P95H/wt) [%]	cell viability (MARIMO; SRSF2 genotype: SRSF2 wt/wt) [%]	cell viability (MOLM14; SRSF2 genotype: SRSF2 P95H/wt) [%]	cell viability (MOLM14; SRSF2 genotype: SRSF2 wt/wt) [%]	cell viability (OCI-AML2; SRSF2 genotype: P95H/wt) [%]	cell viability (OCI-AML2; SRSF2 genotype: wt/wt) [%]
CCN(CC)CCOCCOC(=O)C1(c2ccccc2)CCCC1 [Pentoxyverine Citrate]	98.4% and 105%	108	92.9	104	96.4	104	112	97
CC(C)(C)OC(=O)N[C@@H]1CCCC[C@H]1N [(1R,2R)-trans-N-Boc-1,2-cyclohexanediamine]	104% and 108%	98.6	101	104	101	105	114	104
CC1(COc2ccc3c(c2)ncn3-c2ccc3cccc(N4CCC(N)CC4)c3n2)COC1	84.9% and 68.8%	71.4	5.64	16.6	5.66	1.2	14.6	13
CC[C@H]1OC(=O)[C@H](C)[C@@H](O[C@H]2C[C@@](C)(OC)[C@@H](O)[C@H](C)O2)[C@H](C)[C@@H](O[C@@H]2O[C@H](C)C[C@H](N(C)C)[C@H]2O)[C@](C)(O)C[C@@H](C)CN[C@H](C)[C@@H](O)[C@]1(C)O [Azathramycin]	104% and 112%	115	107	104	109	108	111	97.8
C[C@]12C=CC(=O)C=C1CC[C@@H]1[C@@H]2C(=O)C[C@@]2(C)[C@H]1CC[C@]2(O)C(=O)CO [Prednisone (Adasone)]	102% and 107%	95.5	104	101	108	107	106	110
COc1ccccc1N1CCN(CCN(C(=O)C2CCCCC2)c2ccccn2)CC1	76.7% and 78.4%	77.3	67.8	73	75.4	77.3	74.9	66.3
CCCNS(=O)(=O)Nc1ncnc(OCCOc2ncc(Br)cn2)c1-c1ccc(Br)cc1 [Macitentan]	104% and 105%	96.8	100	118	103	110	102	110
Cc1nc(NC(=O)N2CCC[C@H]2C(N)=O)sc1-c1ccnc(C(C)(C)C(F)(F)F)c1 [Alpelisib (BYL719)]	93.3% and 102%	90.4	55.6	52.6	52.6	65.1	32.2	41
CNC(=O)Nc1ccc(-c2nc(N3CC4CCC(C3)O4)c3cnn(C4CCC5(CC4)OCCO5)c3n2)cc1	40.7% and 42.8%	34.4	57.6	45	36	28.1	29	28.7
C[C@@H](Nc1cc(F)cc(F)c1)c1cc(C(=O)N(C)C)cc2c(=O)cc(N3CCOCC3)oc12	87% and 91.9%	85.5	52	47.3	42.3	51.1	25.5	37.4
CCC(C)n1ncn(-c2ccc(N3CCN(c4ccc(OCC5COC(Cn6cncn6)(c6ccc(Cl)cc6Cl)O5)cc4)CC3)cc2)c1=O (stereo unspecified) [Itraconazole (Sporanox)]	76.7% and 94.4%	83.1	49.6	55	71.1	96.7	50.8	55.4
COc1cc2ncnc(Oc3ccc(CC(=O)Nc4cnn(C(C)C)c4)cc3)c2cc1OC	74.8% and 98.4%	72.4	113	107	16.1	14.1	36.1	42.4
C[C@]12C=CC(=O)C=C1CC[C@@H]1[C@@H]2[C@@H](O)C[C@@]2(C)[C@H]1CC[C@]2(O)C(=O)CO [Prednisolone]	105% and 98.9%	106	101	103	98.5	96.3	91.1	111
CCOCCn1c(N2CCCN(C)CC2)nc2ccccc21 [Emedastine]	100% and 96.7%	101	101	107	102	107	114	104
Cc1cc(C(=O)NOCCO)c(Nc2ccc(I)cc2F)n(C)c1=O	79.1% and 88%	84.6	43.3	36.3	43.5	28.7	39.4	42.9
CCNC(=O)c1noc(-c2cc(Cl)c(O)cc2O)c1-c1ccc(OC)cc1	20.7% and 32.8%	25.5	31.9	25.1	2.02	2.25	16.2	20.2
Clc1ccc(C(c2c[nH]c3ccccc23)c2c[nH]c3ccccc23)cc1	83% and 83.3%	76.5	86.3	93.2	62.7	73	92	96.7
C=C1C(=O)O[C@@H]2/C=C(\C)CC/C=C(\C)CC[C@@H]12 [Costunolide]	23.8% and 32%	41.4	25.3	17.8	3.29	5.5	2.25	7.11
